For 27 compounds, z-score results are on record in PubChem BioAssay.

Unmarked numbers belong to inactive results.

This experiment in a line: E. coli acrAB mutant growth effects, primary screen, E. coli filamentation inducers, strain DRC39, OD650, 48 h (AID 1179).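 Also: screen aims at cell division blockers that make cells filament.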 As to conditions: E. coli DRC39 delta-acrAB growth, higher = more signal, called active from +8 up or from −8 down.
As to `CC(C)C(=C=CC[C@H](O)c1ccc(OCCO)cc1)CCO`, the z-score is -0.794.
Take `C[C@H]1C2[C@H](Cc3ccccc3)NC(=O)[C@]23C(=O)N[C@H](Cc2ccccc2)C(=O)N2CCC[C@H]2C(=O)NC/C=C\C/C=C/C3[C@@H]2O[C@]12C` (some centres not stated): the z-score is -0.0988.
As for `CN(C)CCCCCCNC(=O)[C@H]1C[C@H]2C(=O)N[C@@H](CCCCN)C(=O)N2[C@H]1c1cccc(OCCO)c1`, the z-score was -0.02.
Next, `C=CCC(OC(C)=O)[C@@H]1[C@@H](N(Cc2cc3ccccc3o2)C(=O)c2cccc3ccccc23)c2cc(OCCCO)ccc2N1C(=O)c1ccc(-c2ccccc2)cc1` (some centres not stated): -0.11; `COC(=O)[C@@]1(Cc2ccc(OC)cc2)[C@H]2c3cc(C(=O)N4CCCC4)n(Cc4ccc(O)c(OC)c4)c3C[C@H]2CN1C(=O)c1ccccc1`: -0.0429; `COC(=O)[C@@]1(Cc2ccc(OC)cc2)[C@H]2c3cc(C(=O)N4CCCC4)n(Cc4ccc(C)c(F)c4F)c3C[C@H]2CN1C(=O)c1ccccc1`: -0.237.
The value for `C=CCOC(=O)[C@H]1[C@@H]2C(=O)O[C@@H](c3ccccc3)[C@@H](c3ccccc3)N2[C@@H](c2ccc(OCCOC(=O)[C@@H]3C[C@@H]4C(=O)N[C@@H](CCCCNC(C)=O)C(=O)N4[C@@H]3c3ccc(O)cc3)cc2)[C@]12C(=O)Nc1ccccc12` was -1.35; that for `COC(=O)[C@@]1(Cc2ccc(OC)cc2)[C@H]2c3cc(C(=O)N(C)C)n(Cc4ccc(S(C)(=O)=O)cc4)c3C[C@H]2CN1C(=O)c1ccccc1` was -0.441.
For the compound `CC(C)=CCN[C@H](CO)c1ccccc1`, the z-score was -1.49.
The value for `COC(=O)[C@@]1(Cc2ccc(F)cc2)[C@H]2c3cc(C(=O)N4CCCC4)n(Cc4ccc(S(C)(=O)=O)cc4)c3C[C@H]2CN1C(=O)c1ccccc1` was -0.704.
The value for `COc1ccc(C#Cc2ccc3c(c2)[C@]2(C(=O)N3)[C@H](C(=O)Nc3nc4ccccc4s3)[C@H]3C(=O)O[C@H](c4ccccc4)[C@H](c4ccccc4)N3[C@@H]2c2ccc(O)cc2)cc1` was -0.0528.
Next, `[N-]=[N+]=Nc1ccccc1[C@H]1OC(c2ccc(OCCCO)cc2)=N[C@@]1(CCS(=O)(=O)c1ccccc1)C(N)=O`: -0.319.
As for `CC(C)c1ccc(NN2C(C(O)c3ccc(B(O)O)cc3)C=CC3C(=O)N(c4ccccc4)C(=O)C32)cc1` (configuration not stated), the z-score is -0.543.
Next, `COC(=O)[C@@]1(Cc2ccc(F)cc2)[C@H]2c3cc(C(=O)N(C)C)n(Cc4ccccc4)c3C[C@H]2CN1C(=O)c1ccccc1`: 0.232; `[N-]=[N+]=Nc1ccccc1[C@@H]1OC(c2ccc(OCCCO)cc2)=N[C@]1(Cc1ccccc1)C(=O)N1CCOCC1`: -0.412.
Next, `CN(C)C(=O)[C@]1(Cc2ccccc2N=[N+]=[N-])N=C(c2ccc(OCCCO)cc2)O[C@@H]1c1ccccc1N=[N+]=[N-]`: 2.07; `CC(C)NC(=O)[C@@]1(c2ccc([N+](=O)[O-])cc2)CC(=O)N(C2CCCCC2)[C@@H]1c1ccc(CO)cc1I`: 0.0026.
The value for `COCCOC(=O)N1C(=O)[C@@]2(c3cc(C#Cc4ccc(OC)cc4)ccc31)[C@H](c1ccc(OCCO)cc1)N1[C@H](c3ccccc3)[C@H](c3ccccc3)OC(=O)[C@H]1[C@@H]2C(=O)N1CCN(c2ncccn2)CC1` was -0.312; that for `CCC[C@@H]1C[C@@]1(CCC)[C@@H](NC(=O)c1ccccc1)c1cccc(Cl)c1` was -0.514.
For `[N-]=[N+]=Nc1ccccc1[C@H]1OC(c2ccc(OCCCO)cc2)=N[C@@]1(CCS(=O)(=O)c1ccccc1)C(=O)NCC(O)CO` (some centres not stated), the z-score is -0.878.
The value for `O=C1N[C@@H](Cc2ccccc2)C(=O)N2[C@@H]1C[C@@H](C(=O)O)[C@H]2c1cccc(OCCO)c1` was 0.993.
Take `COc1ccc([Si](C)(C)[C@@H]2[C@@H](CC(=O)N3CCC[C@H]3CO)O[C@]3(C(=O)N(c4ccccc4)c4ccccc43)[C@H]2C)cc1`: the z-score was 0.258.
The value for `CC(C)N1C(=O)C[C@@](C(=O)NCC(F)(F)F)(c2ccc([N+](=O)[O-])cc2)[C@H]1c1ccc(CO)cc1` was 0.629; that for `CN1C(=O)C2C=CC(C(O)C#Cc3ccccc3)N(N3CCCCC3)C2C1=O` (configuration not stated) was -0.884; that for `C=C(C)[C@@H]1CC=C(C(O)C2C=CC3C(=O)N(C)C(=O)C3N2Nc2ccccc2)CC1` (some centres not stated) was -0.472.
Next, `C=CCOC(=O)[C@@H]1[C@H]2C(=O)O[C@H](c3ccccc3)[C@H](c3ccccc3)N2[C@H](c2ccc(OCCOC(=O)[C@@H]3C[C@@H]4C(=O)NCC(=O)N4[C@@H]3c3ccc(O)cc3)cc2)[C@@]12C(=O)Nc1ccc(I)cc12`: -0.515; `COC(=O)[C@@]1(Cc2ccc(OC)cc2)[C@H]2c3cc(C(=O)N(C)C)n(CCc4ccccn4)c3C[C@H]2CN1C(=O)c1ccccc1`: -0.655.
